Platelet DG rel: platelet dense granule release activity; human platelet-rich plasma, SFLLRN dense granule ATP release, luminescence; inhibition, %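 (compounds screened at 7.5 µM in platelet-rich plasma)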; 300,000 compounds, 0.22% hits; AID 1663;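 active means mean replicate score, as percent of positive control, at or above 50; inconclusive means mean below 50 but at least one replicate at or above 50; inactive means mean and every replicate below 50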
SENP8 block-1: inhibitors of human SENP8 protease. Q96LD8. purified SENP8, Z-RLRGG-aminoluciferin cleavage, luminescence. inhibition, % at 10 µM. 330,000 compounds, 1.2% hits. AID 2540; in the data active means inhibition above about 50%
Target sequence (Q96LD8 whole entry, looked up): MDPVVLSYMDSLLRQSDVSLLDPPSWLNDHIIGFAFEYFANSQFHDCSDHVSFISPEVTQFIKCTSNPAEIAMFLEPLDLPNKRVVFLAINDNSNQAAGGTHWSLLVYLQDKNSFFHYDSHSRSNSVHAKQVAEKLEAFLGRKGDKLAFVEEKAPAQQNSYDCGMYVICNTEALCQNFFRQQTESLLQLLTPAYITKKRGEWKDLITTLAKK
SENP8 block-2: blocks human SENP8 cleavage of Nedd8 substrate | 360,000 compounds, 0.64% hits | recombinant SENP8, Nedd8 substrate fluorescence | AID 602440 | inhibition, % at 20 µM; in the data active means inhibition mostly above about 40%, no sharp cut-off; inactive means mostly below about 27%
SENP7 inh: blocks the human protease SENP7 | recombinant SENP7, Z-RLRGG-aminoluciferin luminescence, 40 min | inhibition, % at 5 µM | AID 434973 | Q9BQF6 | 330,000 compounds, 1.5% hits;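 active means inhibition above about 50% at the single test dose, limit read from the data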;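 further: plate controls were DMSO with enzyme for no effect and no enzyme buffer wells for full effect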
SENP6 block: SENP6 protease inhibition | inhibition, % at 10 µM | Q9GZR1 | Recombinant SENP6 catalytic domain, aminoluciferin luminescence | 330,000 compounds, 1.8% hits;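 active means inhibition above about 50% at the single tested dose, limit read from the data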;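 further: plate controls were DMSO wells with enzyme for no effect and DMSO wells lacking enzyme for full effect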
HSP90 inh: blocks HSP90-mediated luciferase refolding in reticulocyte lysate | Rabbit reticulocyte lysate, luciferase refolding luminescence, 3 h | inhibition, % at 5.6 µM | 290,000 compounds, 0.91% hits | AID 1789;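 active means inhibition above the screen-wide mean plus 3 SD, computed separately per campaign, cut at about 16% in these data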;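 further: 0% = DMSO wells and 100% = 60 µM geldanamycin wells; inhibitors lower the luminescence because luciferase stays unfolded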
SENP8 conf: human SENP8 inhibition, confirmed. shares compounds with SENP7 inh. Recombinant SENP8, Z-RLRGG-aminoluciferin luminescence, 60 min. inhibition, % at 12.5 µM. 6,200 compounds, 40% hits;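 active means mean inhibition across replicates above about 50%, limit read from the data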
SENP6 conf: confirmation of human SENP6 protease inhibitors; recombinant SENP6, Z-RLRGG-aminoluciferin luminescence; inhibition, % at 12.5 µM; 6,200 compounds, 58% hits; shares compounds with SENP7 inh; AID 488915
SENP7 conf: human SENP7 inhibition, confirmed | recombinant SENP7, Z-RLRGG-aminoluciferin luminescence, 40 min | shares compounds with SENP7 inh | AID 488917 | 6,200 compounds, 69% hits | inhibition, % at 12.5 µM
Casp3 select: inhibits human caspase-3 in SENP selectivity test; purified caspase-3, Z-DEVD-aminoluciferin luminescence, 60 min; inhibition, % at 12.5 µM; AID 488918; 6,200 compounds, 60% hits; shares compounds with SENP7 inh;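 active means mean inhibition above about 50%, limit read from the data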;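 further: plate controls were enzyme with DMSO for no effect and wells without caspase-3 for full effect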
Target sequence (P42574 28-227 limits assumed): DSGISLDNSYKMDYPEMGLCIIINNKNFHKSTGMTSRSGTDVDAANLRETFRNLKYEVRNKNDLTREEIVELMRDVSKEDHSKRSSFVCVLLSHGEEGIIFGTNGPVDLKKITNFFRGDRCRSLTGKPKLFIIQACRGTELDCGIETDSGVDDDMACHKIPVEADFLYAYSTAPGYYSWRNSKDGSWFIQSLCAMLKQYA
Luc interf: counter-screen for SENP inhibitors: luminescence interference; shares compounds with SENP7 inh; Pre-incubated SENP8/Z-RLRGG-aminoluciferin, luciferase luminescence interference; inhibition, % at 12.5 µM; 6,200 compounds, 39% hits;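 active means mean inhibition above about 50% when retested at one dose, limit read from the data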;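 further: plate controls were DMSO wells with completed reaction for no effect and substrate without enzyme for full effect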
* hit, by the source's call; ? = inconclusive; . = no result shown. Shown are actives, neighbours in structure and some others; about 2.8% of the full set was active somewhere.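 How the source made its calls, unless noted: active means mean inhibition above about 50% in the one-dose retest (limit read from the data); inactive means the rest.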

SMILES	Platelet DG rel	SENP8 block-1	SENP8 block-2	SENP7 inh	SENP6 block	HSP90 inh	SENP8 conf	SENP6 conf	SENP7 conf	Casp3 select	Luc interf
O=C(Nc1cccc(F)c1)c1ccc2c(c1)OCCO2	1	87*	2	93*	89*	10	-4	88*	99*	90*	89*
COc1ccc(NC(=O)CN(C)C(=O)c2ccc3c(c2)S(=O)(=O)N=C2CCCCCN23)cc1	23	-1	5	-3	-12	6	.	.	.	.	.
O=C(NNC(=O)c1ccccc1[N+](=O)[O-])c1cnccn1	1	0	18	82*	-7	2	-9	-6	-5	7	1
COc1ccc(/C=N\Nc2ccccn2)c(OC)c1	8	54*	-25	43	55*	-2	7	62*	87*	62*	2
O=C(O)c1ccc(N/N=C/c2cc3c(cc2[N+](=O)[O-])OCO3)cc1	21	16	20	-7	-8	8	.	.	.	.	.
CC(C)c1ccccc1NC(=S)NCc1ccncc1	1	1	2	-9	-8	-4	.	.	.	.	.
Cc1ccccc1C(=O)Nc1ccc(Cl)cn1	-1	19	21	51*	56*	-4	39	44	73*	74*	37
COc1cc(C)c(NC(=O)c2cc(C3CC3)nc3c2cnn3C(C)C)cc1OC	.	5	4	-1	-17	.	.	.	.	.	.
CCCS(=O)(=O)NC(=O)C1(C)CCCN(C(=O)c2cc(F)ccc2C)C1 (stereo not given)	.	.	18	.	.	.	.	.	.	.	.
Cc1cccc(/C=C/C(=O)c2ccc(NC3=NCCCS3)cc2)c1	11	71*	8	88*	93*	0	81*	68*	12	42	90*
COCCN1C=C2C(=O)C(C)(OC(=O)c3cccs3)C(=O)C=C2C=C1CCCC(=O)OC (stereo not given)	-11	3	37	1	14	.	.	.	.	.	.
Cc1cccc(N=Nc2ccc(O)c3ncccc23)c1	25	33	37	26	69*	3	-15	-2	9	48	1
Nc1cccnc1Sc1ccc(Cl)cc1	-4	42	-44	36	55*	0	-5	-7	-10	-5	-4
c1ccc(-c2cc(-c3ccccc3)on2)cc1	23	87*	32	98*	-10	5	5	85*	48	56*	45
O=C(Nc1cccc(-c2nn[nH]n2)c1)c1ccc(Cl)s1	1	22	2	16	51*	-1	42	36	72*	35	58*
CCOC(=O)C(C)On1c(-c2ccc(Cl)cc2)nc2ccc([N+](=O)[O-])cc21 (stereo not given)	-26	65*	-48	50	70*	1	0	-5	29	6	25
CCN1C(=O)[C@H]2[C@@H](c3ccc(-c4ccc(F)cc4)cc3)N[C@@](C)(C(=O)OC)[C@H]2C1=O	.	1	12	3	-9	.	.	.	.	.	.
CN(C)CC(=O)c1c(N)n(Cc2ccccc2)c(=O)n(C)c1=O	1	1	19	-3	0	3	.	.	.	.	.
COCCOC(=O)CSc1ncccc1-c1nc2cc(C)c(C)cc2[nH]1	23	93*	-439	95*	21	0	93*	96*	102*	96*	96*
c1ccc(Nc2nc(-c3ccccn3)cs2)cc1	7	38	-16	60*	-3	13	60*	61*	88*	54*	76*
Fc1ccccc1CSc1nnc(-c2ccccc2)o1	0	19	21	40	54*	1	27	30	63*	24	23
COc1ccc(CC(=O)Nc2ccc(S(=O)(=O)N3CCCC3)cc2)c(OC)c1	.	5	2	4	-2	.	.	.	.	.	.
O=C(Oc1ccc(C(=S)N2CCCCC2)cc1)c1ccccc1F	2	-15	28	-10	-8	2	.	.	.	.	.
O=C(Nc1ccc2c(c1)OCCO2)c1cnc2ccccn2c1=O	14	29	12	6	57*	-3	11	-1	10	39	6
COc1ccc2nc(-c3ccccc3)[nH]c2c1	-3	83*	-295	95*	95*	15	4	90*	99*	94*	89*
SMILES	Platelet DG rel	SENP8 block-1	SENP8 block-2	SENP7 inh	SENP6 block	HSP90 inh	SENP8 conf	SENP6 conf	SENP7 conf	Casp3 select	Luc interf
Cc1cc(/C=C2\SC(=S)N(C)C2=O)c(C)n1-c1cccc(O)c1	14	80*	16	60*	90*	8	5	26	27	8	13
O=C(Oc1ccc(/C=N/O)cc1)c1ccccc1Cl	-3	63*	-6	71*	86*	-5	81*	77*	94*	77*	75*
COc1ccc(NC2=Nc3ccccc3CC2)cc1	11	12	24	4	28	1	.	.	.	.	.
Cn1nc(C(=O)Nc2ccc3c(c2)OCCO3)cc1C(=O)O	12	40	6	66*	56*	0	56*	54*	86*	85*	64*
C#CCNC(=O)C[C@@H]1C[C@@]2(C(=O)OCC)CCC=C2N(Cc2ccc(Cl)cc2Cl)C1=O	.	.	14	.	.	.	.	.	.	.	.
O=C(Nc1ccc(Cl)cn1)c1cccc(OCc2ccccc2)c1	3	-8	13	-5	-10	-2	.	.	.	.	.
Nc1c(-c2ccc(Cl)cc2)cnn1-c1cc(C(F)(F)F)cc(C(F)(F)F)c1	4	1	-1	1	-9	-5	.	.	.	.	.
Cc1ccc(CNC(=O)[C@H](C)N2C(=O)N3CCc4c([nH]c5ccccc45)[C@@]3(C)C2=O)cc1	-2	-3	2	-2	0	-2	.	.	.	.	.
O=C(O)c1ccc(N=Nc2c(-c3ccccc3)[nH]oc2=O)cc1	-7	59*	22	39	33	-2	-8	-6	19	7	1
O=C(Nc1ccc(N2CCCC2)cc1)c1cccc(Cl)c1	14	87*	30	94*	88*	8	3	56*	51*	73*	9
O=C1CN(C(=O)COc2ccc(F)cc2Br)c2ccccc2N1	-1	-5	2	0	-14	1	.	.	.	.	.
COc1ccc(C)c2sc(=NC(=O)C(C)C)n(C)c12	0	-6	-46	5	-6	2	.	.	.	.	.
